Data as given in PubChem BioAssay (NCI).
Compounds without any hit were thinned out: in the full panel of roughly 83,000, 20% have a hit.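 Compound tested at a single concentration for 48 hours in 96-well plates; a percent growth value below 10 was scored as active.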 Values without a mark were called inactive. Activity calls are given as the source filed them.

System: PC-3 prostate
Experiment: NCI-60 one-dose screen, 48 h (100 = growth as untreated, 0 = no growth, -100 = all killed)
Settings: 10 µM unless noted
Method: Growth inhibition of the PC-3 human tumor cell line is measured as a screen for anti-cancer activity. Cells are grown in 96 well plates and exposed to the test compound for 48 hours. Compounds are tested at a single concentration, which is 10^-5 M for most compounds. The reported endpoint is percent growth (GI% or GIPRCNT), where numbers from 0 - 100% represent growth inhibition, and numbers from -100% - 0 represent cell death. For example, a value of 40 represents 60% growth inhibition. A value of 0 means no net growth occurred over the course of the experiment. A value of -40 indicates 40% of cells at the beginning of the experiment died by the end of the experiment. A value of -100 means all cells are dead at the end of the experiment.
NCI-60 Human Tumor Cell Lines Screen was performed using the standard one-dose NCI protocol, which is described in more detail at https://dtp.cancer.gov/discovery_development/nci-60/default.htm.
Compounds with GIPRCNT values below 10 were considered active. Activity score was based on GIPRCNT using the following formula: […]
Score is 0 for GIPRCNT values of 100 or above, 50 for GIPRCNT values of 0, and 100 for GIPRCNT values of -100.

| Structure (SMILES) | growth |
| --- | --- |
| CCOC(=O)c1c2c(cn1Cc1ccccc1)-c1oncc1CC2 | 97.3% |
| CSCc1ncc(-c2ccc(C(F)(F)F)cc2)c(NC2CCCCCC2)n1 | -5.89% [25 µM] (active) |
| CCOC(=O)CCCCCCCCC(=O)OCC | 101% |
| COc1cc(CNC(=O)CCCC/C=C/C(C)C)ccc1OCc1nnc(Nc2ccccc2F)o1 | 72.5% |
| CCCCCCCCc1ccc(CCC(N)(CO)CO)cc1 | 37.1% |
| Cc1ccnc2c(NC(C)CCCN)cc(O)c(O)c12 (stereo not given) | 91.6% |
| C/C=C/C/C=C/[C@H](C)C[C@H](O)[C@@H]1C[C@@H]2O[C@H]2/C=C/[C@@H]2OC(C)(C)O[C@H]2/C=C/C[C@H](C)CC(=O)O1 | 57.8% |
| CC(=O)N1CCN(CCNC(=O)n2cc(-c3ccncc3)c(-c3ccc(O)c(Cl)c3)n2)CC1 | 171% |
| N=C(N)c1ccc(-c2ccc(-c3ccc(Cl)cc3)s2)s1 | -91% (active) |
| COc1cc2ncnc(-n3ncc4cc(NC(=O)Nc5ccccc5)ccc43)c2cc1OC | -18.4% (active) |
| Nc1nc2c(c3cnccc13)C(c1cccc(Cl)c1)Cc1cnccc1-2 (stereo not given) | 12.8% |
| CCOC(=O)CSSCC(=O)OCC | 100% |
| O=c1c2c(c3ccccc3n1-c1ccccc1)NC(=S)NC2c1ccccc1 (stereo not given) | -47.1% (active) |
| CCCCCCCCC1OC1CCCCCCCC(=O)O (stereo not given) | 89.9% |
| COc1cccc(-c2cc(-c3cc4ccccc4oc3=O)nc(N)n2)c1 | 89.3% |
| O=C(/C=C1\C(=O)N(Cc2ccccc2)c2ccccc21)c1ccc(OCCN2CCCCC2)cc1 | 56.9% |
| O=Nc1ccc(O)c2ccccc12 | -10.5% (active) |
| CCCC(=O)NNc1[nH]c(-c2cc(OC)c(OC)c(OC)c2)cc1C(=O)OCC | 111% |
| CC1(C)C(O)NC(Cl)=C(C#N)C1(C#N)C#N (stereo not given) | 114% |
| CC1=C(C)C(=O)C(C(C)C2=C(C)C(=O)C(C)=C(C)C2=O)=C(C)C1=O | 52.4% |

| Structure (SMILES) | growth |
| --- | --- |
| Cn1c2c(cc(S(=O)(=O)c3ccccc3)c1=O)CCc1c-2cnn1-c1ccc(Cl)cc1 | 28.8% |
| CCn1cnc(C[C@H](NC(=O)[C@@H](NC(=O)Nc2cc(C(F)(F)F)cc(C(F)(F)F)c2)C(C)(C)C)C(=O)OC)c1 | -91.2% [100 µM] (active) |
| O=c1[nH]c2cc(O)ccc2n2cc3c(F)cccc3c12 | 46.4% |
| CC(C)(C)c1ccc([I+]c2ccc(C(C)(C)C)cc2)cc1 | 0.197% (active) |
| CCCCN(CCCC)CC(O)CN(CC)CC (stereo not given) | 97.7% |
| CC1=C(C)C[C@]2(C(=O)O[C@H]3CCCC[C@@H]32)[S@](=O)C1 | 110% |
| COCC(=O)NNc1[nH]c(-c2ccc(OC)cc2)cc1C#N | 97% |
| OC(c1ccccc1)(c1ccccc1)C(F)(F)F | 88.4% |
| Cc1c([C@H](C(Cl)Cl)[C@H](O)[C@H]2C[C@H](C)C(=O)O2)ccc2c1C(=O)[C@H]1[C@H]2C[C@@H](Br)[C@@]23O[C@@H](CO[C@H]2O)CC13C (stereo not given in full) | 30.4% |
| Nc1ccc(S(=O)(=O)Nc2cc(F)cc(F)c2)cc1 | 109% |
| COc1cc(C(=O)Nc2ccc(N(C)C)cc2)cc(OC)c1OC | 91.4% |
| Cc1cc2cn3c4ccc(O)cc4nc(N)c3c2cc1C | 25.4% |
| COc1cc(-c2nc(/C=C3/C(=O)Nc4ccccc43)c3ccccn23)cc(OC)c1OC | 57.8% |
| CCCCCCCCCCC(C[N+](C)(C)C/C=C/c1ccccc1)C(O)c1ccccc1 (stereo not given) | -29.9% (active) |
| CCCCCCCCCc1cc[n+](CC(=O)c2ccc([N+](=O)[O-])cc2)cc1 | -0.775% (active) |
| Cc1ccc(C(C)C)c(OCc2ccc(C(=O)N/N=C/c3cccc(O)c3O)cc2)c1 | 39.4% |
| CC(=O)N1N=C(c2ccc(Cl)cc2)CC1c1cn(-c2ccccc2)nc1-c1ccc([N+](=O)[O-])cc1 (stereo not given) | 108% |
| CC(=O)c1ccc2c(c1)c1ccccc1n2C | 89.2% |
| O=C(/C=C\c1ccccc1Cl)c1ccccc1 | 93.8% |
| CSC1=Nc2c(c(C)c(-c3ccccc3)n2CCCCl)C2=NC(=O)CN12 | 68.9% |
